Compounds with a hit are over-represented: about 2.6% of the library has one in this group of screens.
p53 PUMA act: mutant p53 pathway re-activators, primary screen, cell-based, SW480, luciferase, single point, HTS. SW480 PUMA-promoter luciferase, p53 mutant reactivation. activation, % at 9.98 µM. 28,000 tested, 1.5% active. AID 624151, 2012; in the data active = activation above about 52%
mut p53 SMM: binders of human mutant p53, primary screen, biochemical, small molecule microarray, anti-GST fluorescence; small molecule microarray binding; mutant tumor protein p53 (GST-tagged), Homo sapiens; 17,000 tested, 0.4% active; calls only;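 active = compounds whose four printed spots each glow above background more than chance allows, each with a p-value under 7%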
STAT3 binder: STAT3 binders, primary screen, biochemical, small molecule microarray, single point, set 2 | calls only | His-STAT3 binding, anti-His fluorescence | 17,000 tested, 0.2% active | AID 624138, 2012;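 active = compounds whose four printed spots each show fluorescence over background unusually high for their array block, chance value under 7%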
NFkB SMM: binders of NF-kB p50 subunit, primary screen, biochemical, small molecule microarray, anti-His fluorescence. 17,000 tested, 1.3% active. AID 624139, 2012. Nuclear factor NF-kappa-B p105 subunit (Homo sapiens), P19838. calls only. anti-His fluorescence binding;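 active = spot fluorescence over background significantly raised, with a chance value under 7% in all four replicate spots of the compound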;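 also: probe protein is his-tagged human p50 processed subunit at 1 µg/ml; raw spot fluorescence signals with no normalization applied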
c-Myc SMM: binders of human c-Myc, primary screen, biochemical, small molecule microarray, anti-His fluorescence; calls only; Myc proto-oncogene protein (Homo sapiens), P01106; His-c-Myc binding; AID 624141, 2012; 17,000 tested, 1.5% active;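 active = spot fluorescence over background with P-value below 7% in all four replicate spots, showing protein binding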;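 also: score is binary with 100 for all four spots passing and 0 otherwise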
Numbers without * were called inactive; i = inactive; . = not tested or not shown; + = active, no number.

SMILES | p53 PUMA act | mut p53 SMM | STAT3 binder | NFkB SMM | c-Myc SMM
C[C@H](CO)N1C[C@H](C)[C@@H](CN(C)C(=O)Nc2ccccc2)Oc2ccc(NC(=O)NC3CCCCC3)cc2C1=O | 6 | i | i | i | i
CC(C)(C)c1cc(C(=O)Cn2c(NCCO)nc3ccccc32)cc(C(C)(C)C)c1O | -7 | . | . | . | .
Cc1ccnc(SCC(=O)Nc2cccc(Cl)c2)n1 | -1 | . | . | . | .
C[C@@H]1CN([C@H](C)CO)C(=O)c2cc(NC(=O)c3ccncc3)ccc2O[C@@H](C)CCCCO[C@H]1CN(C)C | 8 | i | i | i | +
C=C[C@@H](O)[C@H]1CC(c2ccccc2)=NO1 | . | i | i | i | i
CCOC(=O)CSc1nnc2c3ccccc3n(C)c2n1 | -5 | i | i | i | i
COc1cccc2cc(C(=O)C3C(=O)C(=O)N(c4nc(C)c(C)s4)C3c3ccco3)oc12 (stereo unspecified) | 2 | i | i | i | +
Cc1ccc(Oc2ncccc2NS(=O)(=O)c2ccc(-c3ccccn3)s2)c2c1CCC2 | -9 | . | . | . | .
C[C@@H]1CN([C@H](C)CO)C(=O)c2cc(C3=CCCCC3)cnc2O[C@@H]1CN(C)C(=O)Cc1ccncc1 | 0 | . | . | . | .
O=C(CC1(O)C(=O)N(C/C=C/c2ccccc2)c2ccccc21)c1ccccn1 (stereo unspecified) | -1 | i | i | i | i
COc1ccc(S(=O)(=O)Nc2cccc3c2O[C@@H](CN(C)Cc2ccc(C(F)(F)F)cc2)[C@H](C)CN([C@H](C)CO)C3=O)cc1 | 10 | i | + | i | i
CCn1nccc1C(=O)Nc1nc2ccccc2n1CCN1CCCCC1 | -2 | i | i | i | +
CCC(=O)Nc1cccc(NC(=O)COc2ccc3ccccc3c2)c1 | 94* | . | . | . | .
O=C(COc1ccc([N+](=O)[O-])cc1)Nc1cccc(O)c1 | 117* | . | . | . | .
Cc1cccc(OCC(=O)Nc2cccc(-c3nc4ccccc4s3)c2)c1C | 95* | . | . | . | .
O=C(COc1ccc(I)cc1)Nc1cccc(-c2nnc(-c3ccco3)o2)c1 | 79* | . | . | . | .
COc1ccc(S(=O)(=O)N(C)CC(=O)O)cc1 | -11 | i | i | i | +
C[C@H]1CCCCO[C@@H](CN(C)C(=O)C2CCCCC2)[C@@H](C)CN([C@@H](C)CO)C(=O)c2cc(NS(=O)(=O)c3ccccc3)ccc2O1 | -10 | i | i | i | i
c1ccc2c(c1)[nH]c1nc(SCCN3CCCCC3)nnc12 | 9 | i | i | i | +
C[C@@H]1CCCCO[C@H](CN(C)C(=O)Nc2cccc3ccccc23)[C@H](C)CN([C@@H](C)CO)C(=O)c2cc(NC(=O)c3ccncc3)ccc2O1 | -24 | i | i | i | i
CCc1cccc(OCC(=O)Nc2ccccc2C(N)=O)c1 | 130* | . | . | . | .
C[C@@H]1CN([C@H](C)CO)C(=O)c2cccc(NC(=O)Nc3ccc(C(F)(F)F)cc3)c2O[C@H]1CN(C)C(=O)NC1CCCCC1 | -16 | i | + | + | +
C[C@H](CO)N1C[C@H](C)[C@H](CN(C)C(=O)NC2CCCCC2)Oc2c(NC(=O)Nc3ccc(C(F)(F)F)cc3)cccc2C1=O | -2 | i | i | i | i
O=C(CSc1ncnc2scc(-c3ccc(Cl)cc3)c12)Nc1nsc(-c2ccccc2)n1 | -4 | . | . | . | .
O=Nc1c(-c2c(O)[nH]c3ccc(S(=O)(=O)O)cc23)[nH]c2ccccc12 | -2 | i | i | i | i
SMILES | p53 PUMA act | mut p53 SMM | STAT3 binder | NFkB SMM | c-Myc SMM
CC(C)NC(=O)N(C)C[C@H]1OCCCC[C@H](C)Oc2ccc(NC(=O)Nc3ccc(C(F)(F)F)cc3)cc2C(=O)N([C@@H](C)CO)C[C@H]1C | -19 | i | i | + | +
COC(=O)c1cc(C)sc1NC(=S)NC(C)c1cn(C)nc1C (stereo unspecified) | -19 | i | i | i | i
O=C(COc1ccccc1)Nc1ccc2oc(-c3ccccc3)nc2c1 | 69* | i | i | i | i
Cc1nc([N+](=O)[O-])c(Sc2nc3ccccc3[nH]2)n1Cc1ccccc1 | 66* | i | i | i | i
Cc1ccc(-c2nc3ccccc3s2)cc1NC(=O)COc1ccccc1 | 54* | i | i | i | i
C[C@@H]1CCCCO[C@@H](CN(C)C(=O)C2CCCCC2)[C@@H](C)CN([C@H](C)CO)C(=O)c2cc(NS(=O)(=O)c3ccccc3)ccc2O1 | -7 | i | i | i | i
C[C@H](CO)N1C[C@H](C)[C@H](CN(C)Cc2ccccn2)Oc2cc(-c3cccc(C#N)c3)ccc2S1(=O)=O | -13 | . | . | . | .
C[C@@H]1CN([C@@H](C)CO)C(=O)c2cccc(NC(=O)c3ccc(-c4nccs4)cc3)c2O[C@@H]1CN(C)S(=O)(=O)c1cccs1 | -57 | i | i | i | i
CC(C)NCc1ccccc1OCC(N)=O | 1 | i | i | i | i
CCOC(=O)c1sc2ncn(CC(=O)Nc3ccc(F)c(Cl)c3)c(=O)c2c1C | 11 | i | i | i | i
C[C@@H]1CN([C@@H](C)CO)C(=O)c2cccc(NS(C)(=O)=O)c2O[C@H]1CN(C)Cc1ccc(Cl)c(Cl)c1 | 13 | i | i | i | i
C[C@H]1CN([C@@H](C)CO)C(=O)c2cccc(NC(=O)NC3CCCCC3)c2O[C@@H]1CN(C)C(=O)Nc1ccc(C(F)(F)F)cc1 | -4 | i | i | + | +
C[C@@H]1O[C@@H](O[C@H]2[C@H](O[C@H]3CC[C@@]4(C)C(CC[C@]5(C)C4CC=C4C6CC(C)(C)CC[C@]6(C(=O)O[C@@H]6O[C@H](CO[C@@H]7O[C@H](CO)[C@@H](O[C@@H]8O[C@@H](C)[C@H](O)[C@@H](O)[C@H]8O)[C@H](O)[C@H]7O)[C@@H](O)[C@H](O)[C@H]6O)CC[C@]45C)[C@]3(C)CO)OC[C@H](O)[C@@H]2O)[C@H](O)[C@H](O)[C@H]1O (stereo partly specified) | 8 | i | i | i | i
N#Cc1c(-c2ccco2)nc(SCC(=O)Nc2ccc(I)cc2)[nH]c1=O | -5 | i | i | i | i
CC(C)NC(=O)N(C)C[C@H]1OCCCC[C@H](C)Oc2ccc(NC(=O)c3ccncc3)cc2C(=O)N([C@H](C)CO)C[C@@H]1C | 3 | i | i | + | i
O=C(CN1C(=O)c2cccc3cccc1c23)Nc1ccccc1C(=O)N1CCCC1 | -9 | . | . | . | .
Cc1csc2c(SCC(O)C(F)(F)F)ncnc12 (stereo unspecified) | 56* | . | . | . | .
CC(C)NC(=O)N(C)C[C@@H]1OCCCC[C@@H](C)Oc2ccc(NC(=O)c3ccncc3)cc2C(=O)N([C@H](C)CO)C[C@H]1C | -5 | i | i | + | +
CCOC(=O)c1ccccc1NC(=O)COc1ccccc1 | 8 | i | i | i | i
O=c1cc(-c2ccccc2)oc2cc(O)ccc12 | 77* | i | i | i | i

Screens from PubChem BioAssay.
